Here are results for 17 molecules from PubChem BioAssay (NCATS).

Values without a mark were called inactive. Results filed as inconclusive are left out. The source made the active and inactive calls. Unless noted, the call rests on the fitted dose curve; in most records, active means well fitted curve in the direction sought with a large enough effect; inconclusive means small, poorly fitted or top-dose-only effect, or another doubt; inactive means no such curve, though single readings can be large; an effect the other way counts as inactive or inconclusive.

Assay [1] addresses Cytochrome P450 1A2 (Homo sapiens) (UniProt P05177). As to the kind of experiment: p450-cyp1a2 (AID 410; calls by dose curve; further: potency means the concentration at half of the fitted maximal effect). Conditions: recombinant CYP1A2, luciferin-ME demethylation, luminescence; series mostly up to 57 µM. Put shortly:
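Read-out is luminescence from luciferin produced by CYP1A2 demethylation of Luciferin-ME (100uM, at Km). Detection reagent stopped the 60 min NADPH-dependent reaction; signals were normalized to 57 uM furafylline.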

In assay [2] the target is Glucocorticoid receptor (Homo sapiens) (UniProt P04150). The experiment in a line: GR-GFP Redistribution (AID 450;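 active means compounds whose dose series gives a full or clear partial fitted curve of increased nuclear translocation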; further: potency means the concentration at half of the fitted maximal effect). Conditions: U2OS GR-GFP nuclear translocation, laser cytometry, 2 h.
Assay [3] shares this target. As to the kind of experiment: GR-EFC Redistribution (AID 451; calls by dose curve; further: potency means the concentration at half of the fitted maximal effect). As to conditions: CHO-K1 GR-EFC translocation, beta-gal luminescence, 2 h. In a few lines: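 Translocation of GR-ED fusion to nuclear EA restores b-gal, read by luminescence after 1 h room-temperature detection. Engineered CHO-K1 biosensor cells, 1,000/well, exposed 2 h at 37 C to titrations up to 46 uM final.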

Assay [4] deals with Mitogen-activated protein kinase 10 (Mus musculus) (UniProt Q61831). The experiment in a line: JNK3 AlphaScreen Assay (AID 530; active means well fitted curve in either direction with a large enough effect, not every such curve was filed as active;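 further: kinase came from lysate of stimulated human HepG2 cells; signal reports phosphorylation of biotinylated GST-cJun 1-79 at Ser73 with 10 µM ATP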). As to conditions: JNK3 lysate, c-Jun phosphorylation; series mostly up to 57.1 µM. Put shortly: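 Kinase buffer: 20 mM Tris-HCl pH 7.6, 10 mM MgCl2, 1 mM DTT, 0.1 mM Na3VO4, 0.01% Tween-20; ATP 10 uM. Substrate biotin-GST-cJun(1-79), enzyme from activated HepG2 lysates. Detection by Ser73 phospho-antibody AlphaScreen.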
Background: In Alpha technology, singlet oxygen from a donor bead excites a nearby acceptor bead.

The target in assay [5] is 3',5'-cyclic-AMP phosphodiesterase 4B (Homo sapiens) (UniProt Q07343). The experiment in a line: qHTS Assay for Inhibitors of PDE-IV (AID 607; active means well fitted activation curve with a large enough effect in the main read-out, with a control signal flat, not every such curve was filed as active). Conditions: HEK293 ACTOne CNG channel cells, membrane potential fluorescence; series mostly up to 22.9 µM. In a few lines:
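The readout is membrane depolarisation from a cAMP-sensing CNG channel, detected with a potential dye at ex 535/em 590. Cells were HEK293-derived (endogenous PDE-IV) at 1000 cells/well, titrated up to 22.9 uM final.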
Background: Quantitative high-throughput screening tests each substance at several concentrations.

Assay [6] concerns the target Ubiquitin carboxyl-terminal hydrolase 1 (Homo sapiens) (UniProt O94782). The experiment in a line: Inhibitors of USP1/UAF1: Pilot qHTS (AID 504865). Further: nearly all actives have a fitted effect of over 35% in size. Further: potency means the concentration at half of the fitted maximal effect. Conditions: purified USP1/UAF1, Ub-rhodamine cleavage fluorescence; series mostly up to 114 µM. In a few lines: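 USP1/UAF1 complex (1nM) preincubated with compound 15 min at room temperature, then Ub-Rho substrate (150nM final) added. Fluorescence read kinetically at 480/540 nm, 6 reads every 60 seconds. Buffer: 50mM HEPES pH 7.8, 0.5mM EDTA, 0.1 mg/ml BSA, 1mM TCEP, 0.01% Tween-20.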

The target in assay [7] is DNA dC->dU-editing enzyme APOBEC-3G (Homo sapiens) (UniProt Q9HC16). As to the kind of experiment: qHTS for inhibitors of Vif-A3G interactions: Validation (AID 588379). As to conditions: Vif-A3G protein interaction assay; series mostly up to 46.1 µM. In a few lines:
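Yellow fluorescence (Ex 488, Em 500-530) of Vif-coexpressing HeLa A3G-eYFP cells, scanned by Acumen cytometer, reports blocked A3G degradation. Cells plated at 700/well overnight at 37 deg C before compound addition, then a further overnight compound incubation at 37 deg C.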

Assay [8] has as its system Zika virus NS2B-NS3 protease. The experiment in a line: Primary screen GU AMC qHTS for Zika virus inhibitors (AID 1347154). Further: nearly all actives have a fitted effect of over 70% in size. Conditions: Zika NS2B-NS3 unlinked protease, AMC fluorogenic substrate; series mostly up to 54.1 µM. Put shortly:
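Fluorogenic AMC-substrate cleavage by noncovalent NS2B-NS3 protease complex (25 nM, pH 8.0 Tris buffer with Tween 20) followed for 15 minutes at room temperature (~20% conversion). Percent inhibition from ex340/em450 signal change, fitted by 4-parameter Hill equation.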

The nature of assay [9]: Primary qHTS for small molecule stabilizers of the endoplasmic reticulum resident proteome: Secreted ER Calcium Modulated Protein (SERCaMP) assay (AID 1508630). As to conditions: SH-SY5Y GLuc-SERCaMP (Gaussia luciferase released on ER calcium loss) secretion, thapsigargin, luminescence; series mostly up to 38.4 µM. In a few lines:
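The SH-SY5Y reporter protocol was run at 3 concentrations up to 38.3 uM (primary) or 11 concentrations (follow-up): 16 h compound, 100 nM thapsigargin for 4 h, then extracellular luciferase luminescence.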

Assay [10] addresses Cytochrome P450 3A4 (Homo sapiens) (UniProt P08684). As to the kind of experiment: qHTS Assay for Inhibitors and Substrates of Cytochrome P450 3A4 (AID 884). Further: potency means the concentration at half of the fitted maximal effect; nearly all actives have a fitted effect of over 50% in size. As to conditions: recombinant CYP3A4, Luciferin-PPXE luminescence; series mostly up to 57.1 µM. Put shortly: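 Luminescent readout of luciferin produced by CYP3A4 (20 nM) dealkylation of Luciferin-PPXE, 25 uM (its KM). NADPH-driven reaction ran 60 min at RT after 10 min compound preincubation; data scaled to 57 uM ketoconazole as 100% inhibition.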

Assay [11] has the same target. The experiment in a line: qHTS Assay for Activators of Cytochrome P450 3A4 (AID 885). Further: nearly all actives have a fitted effect of over 65% in size. As to conditions: recombinant CYP3A4, Luciferin-PPXE luminescence, 60 min; series mostly up to 57.1 µM. Put shortly:
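Activators are scored by enhanced luminescence from CYP3A4 conversion of luciferin-PPXE (25uM, equal to KM) to luciferin, after 60 min at RT with an NADPH-regenerating system.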

In assay [12] the target is Cytochrome P450 2D6 (Homo sapiens) (UniProt P10635). The experiment in a line: qHTS Assay for Inhibitors and Substrates of Cytochrome P450 2D6 (AID 891). Further: potency means the concentration at half of the fitted maximal effect; nearly all actives have a fitted effect of over 60% in size. Conditions: recombinant CYP2D6, luciferin-ME EGE luminescence; series mostly up to 57.1 µM. Put shortly: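 Luminescent read-out of luciferin formed by 5 nM human CYP2D6 demethylating 30 uM Luciferin-ME EGE (Km level) over 60 min at room temperature after NADPH regeneration addition. Data normalized to full inhibition by 1.43 uM quinidine.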

Assay [13] deals with Cytochrome P450 2C19 (Homo sapiens) (UniProt P33261). As to the kind of experiment: qHTS Assay for Inhibitors and Substrates of Cytochrome P450 2C19 (AID 899). Further: potency means the concentration at half of the fitted maximal effect; nearly all actives have a fitted effect of over 60% in size. Conditions: recombinant CYP2C19, luciferin-H EGE luminescence; series mostly up to 57.1 µM. In a few lines:
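5nM enzyme + 10uM Luciferin-H EGE (=KM), 50mM KPO4; cpd pin-transferred, 10 min 37C; NADPH regen, 60 min 37C; stopped w/ luciferin detection reagent, 20 min; luminescence. Normalized to 57uM ketoconazole (AC100).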

Assay [14] concerns the target Cytochrome P450 2C9 (Homo sapiens) (UniProt P11712). The experiment in a line: qHTS Assay for Inhibitors and Substrates of Cytochrome P450 2C9 (AID 883). Further: potency means the concentration at half of the fitted maximal effect; nearly all actives have a fitted effect of over 60% in size. As to conditions: recombinant CYP2C9, luciferin-H luminescence, 60 min; series mostly up to 57.1 µM. Put shortly:
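Inhibition of CYP2C9 is scored as loss of luminescence, with 57uM sulphaphenazole defining 100% inhibition. Substrate Luciferin-H is used at 100uM, equal to its KM; enzyme at 10nM in 25mM KPO4, 60 min at 37C with NADPH regeneration.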

Sequence of DNA dC->dU-editing enzyme APOBEC-3G (Homo sapiens) (Q9HC16 whole entry, looked up): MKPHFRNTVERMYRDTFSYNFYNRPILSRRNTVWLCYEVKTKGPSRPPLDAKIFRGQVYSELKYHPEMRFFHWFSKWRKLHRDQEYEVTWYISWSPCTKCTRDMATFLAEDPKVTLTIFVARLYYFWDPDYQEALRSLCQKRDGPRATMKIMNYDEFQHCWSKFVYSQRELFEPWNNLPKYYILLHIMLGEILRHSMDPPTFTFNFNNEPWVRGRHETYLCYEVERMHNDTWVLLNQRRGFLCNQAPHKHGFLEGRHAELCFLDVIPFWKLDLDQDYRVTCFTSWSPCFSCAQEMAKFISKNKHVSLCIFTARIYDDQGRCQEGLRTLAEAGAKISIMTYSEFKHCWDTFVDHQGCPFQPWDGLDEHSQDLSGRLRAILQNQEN
Sequence of Glucocorticoid receptor (Homo sapiens) (P04150 whole entry, looked up, the tested form may be a part): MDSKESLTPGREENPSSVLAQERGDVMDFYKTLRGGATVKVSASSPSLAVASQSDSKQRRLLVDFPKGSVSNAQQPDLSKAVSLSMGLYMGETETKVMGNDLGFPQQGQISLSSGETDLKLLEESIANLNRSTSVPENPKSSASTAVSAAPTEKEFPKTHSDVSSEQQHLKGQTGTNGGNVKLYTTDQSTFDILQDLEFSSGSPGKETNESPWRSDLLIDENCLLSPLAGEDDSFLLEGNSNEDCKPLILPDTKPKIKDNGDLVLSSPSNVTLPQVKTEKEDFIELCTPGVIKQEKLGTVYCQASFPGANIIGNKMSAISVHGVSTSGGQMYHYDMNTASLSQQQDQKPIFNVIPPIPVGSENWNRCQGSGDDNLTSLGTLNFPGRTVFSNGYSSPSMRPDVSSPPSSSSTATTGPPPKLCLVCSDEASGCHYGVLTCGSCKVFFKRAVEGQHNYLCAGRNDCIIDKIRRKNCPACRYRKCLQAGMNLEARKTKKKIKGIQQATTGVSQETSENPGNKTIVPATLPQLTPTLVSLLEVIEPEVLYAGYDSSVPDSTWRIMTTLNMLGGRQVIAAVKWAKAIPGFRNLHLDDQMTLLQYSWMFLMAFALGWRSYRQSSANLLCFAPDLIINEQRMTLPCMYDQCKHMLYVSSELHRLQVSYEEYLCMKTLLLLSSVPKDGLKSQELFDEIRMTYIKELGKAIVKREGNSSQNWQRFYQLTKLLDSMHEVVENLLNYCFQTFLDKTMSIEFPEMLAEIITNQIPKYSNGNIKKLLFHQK
Sequence of Cytochrome P450 2D6 (Homo sapiens) (P10635 whole entry, looked up): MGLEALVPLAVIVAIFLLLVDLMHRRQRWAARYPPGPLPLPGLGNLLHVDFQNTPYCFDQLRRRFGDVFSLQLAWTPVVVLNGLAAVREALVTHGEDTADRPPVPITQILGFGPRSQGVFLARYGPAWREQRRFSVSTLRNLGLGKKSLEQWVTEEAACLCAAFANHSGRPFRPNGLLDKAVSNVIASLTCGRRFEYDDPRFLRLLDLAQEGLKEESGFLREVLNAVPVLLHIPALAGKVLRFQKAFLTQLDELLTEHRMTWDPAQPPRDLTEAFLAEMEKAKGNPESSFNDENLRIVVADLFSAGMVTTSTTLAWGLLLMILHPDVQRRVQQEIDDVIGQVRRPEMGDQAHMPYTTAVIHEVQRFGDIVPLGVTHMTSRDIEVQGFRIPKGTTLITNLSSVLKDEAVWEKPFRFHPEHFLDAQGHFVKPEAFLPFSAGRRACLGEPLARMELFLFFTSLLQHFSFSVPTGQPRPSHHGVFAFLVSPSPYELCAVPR
Sequence of Ubiquitin carboxyl-terminal hydrolase 1 (Homo sapiens) (O94782 whole entry, looked up): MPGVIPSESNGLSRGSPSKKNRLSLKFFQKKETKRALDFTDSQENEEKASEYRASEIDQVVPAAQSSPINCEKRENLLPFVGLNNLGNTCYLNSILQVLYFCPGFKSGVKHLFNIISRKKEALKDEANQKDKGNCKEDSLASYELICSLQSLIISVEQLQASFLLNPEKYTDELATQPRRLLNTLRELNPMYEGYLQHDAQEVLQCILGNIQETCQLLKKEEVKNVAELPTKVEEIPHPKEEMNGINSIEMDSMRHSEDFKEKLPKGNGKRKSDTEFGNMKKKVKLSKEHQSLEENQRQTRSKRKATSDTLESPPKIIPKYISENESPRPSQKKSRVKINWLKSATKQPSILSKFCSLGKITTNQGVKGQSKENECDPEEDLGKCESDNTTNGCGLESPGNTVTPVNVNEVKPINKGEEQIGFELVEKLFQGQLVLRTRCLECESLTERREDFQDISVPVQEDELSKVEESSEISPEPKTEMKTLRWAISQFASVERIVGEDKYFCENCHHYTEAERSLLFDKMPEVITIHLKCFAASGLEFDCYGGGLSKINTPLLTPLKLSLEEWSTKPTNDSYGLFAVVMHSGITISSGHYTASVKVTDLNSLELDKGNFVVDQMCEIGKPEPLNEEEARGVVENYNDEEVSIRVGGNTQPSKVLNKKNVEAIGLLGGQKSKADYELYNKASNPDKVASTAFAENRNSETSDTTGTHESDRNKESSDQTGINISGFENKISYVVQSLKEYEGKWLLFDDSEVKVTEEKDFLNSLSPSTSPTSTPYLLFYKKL
Sequence of Cytochrome P450 1A2 (Homo sapiens) (P05177 whole entry, looked up): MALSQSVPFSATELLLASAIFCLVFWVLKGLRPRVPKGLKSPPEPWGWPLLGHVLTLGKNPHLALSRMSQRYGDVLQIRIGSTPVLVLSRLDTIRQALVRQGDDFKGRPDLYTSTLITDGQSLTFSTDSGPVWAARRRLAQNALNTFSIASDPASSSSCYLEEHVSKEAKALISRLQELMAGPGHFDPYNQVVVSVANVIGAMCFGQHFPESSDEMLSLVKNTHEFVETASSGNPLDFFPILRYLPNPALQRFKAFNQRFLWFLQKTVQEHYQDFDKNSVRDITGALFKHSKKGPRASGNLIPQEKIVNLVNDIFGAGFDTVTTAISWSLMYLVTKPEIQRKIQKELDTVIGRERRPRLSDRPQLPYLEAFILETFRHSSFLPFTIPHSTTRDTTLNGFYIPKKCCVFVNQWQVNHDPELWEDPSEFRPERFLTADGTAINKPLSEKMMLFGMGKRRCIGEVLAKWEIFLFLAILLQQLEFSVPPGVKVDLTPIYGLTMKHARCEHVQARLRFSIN
Sequence of 3',5'-cyclic-AMP phosphodiesterase 4B (Homo sapiens) (Q07343 whole entry, looked up): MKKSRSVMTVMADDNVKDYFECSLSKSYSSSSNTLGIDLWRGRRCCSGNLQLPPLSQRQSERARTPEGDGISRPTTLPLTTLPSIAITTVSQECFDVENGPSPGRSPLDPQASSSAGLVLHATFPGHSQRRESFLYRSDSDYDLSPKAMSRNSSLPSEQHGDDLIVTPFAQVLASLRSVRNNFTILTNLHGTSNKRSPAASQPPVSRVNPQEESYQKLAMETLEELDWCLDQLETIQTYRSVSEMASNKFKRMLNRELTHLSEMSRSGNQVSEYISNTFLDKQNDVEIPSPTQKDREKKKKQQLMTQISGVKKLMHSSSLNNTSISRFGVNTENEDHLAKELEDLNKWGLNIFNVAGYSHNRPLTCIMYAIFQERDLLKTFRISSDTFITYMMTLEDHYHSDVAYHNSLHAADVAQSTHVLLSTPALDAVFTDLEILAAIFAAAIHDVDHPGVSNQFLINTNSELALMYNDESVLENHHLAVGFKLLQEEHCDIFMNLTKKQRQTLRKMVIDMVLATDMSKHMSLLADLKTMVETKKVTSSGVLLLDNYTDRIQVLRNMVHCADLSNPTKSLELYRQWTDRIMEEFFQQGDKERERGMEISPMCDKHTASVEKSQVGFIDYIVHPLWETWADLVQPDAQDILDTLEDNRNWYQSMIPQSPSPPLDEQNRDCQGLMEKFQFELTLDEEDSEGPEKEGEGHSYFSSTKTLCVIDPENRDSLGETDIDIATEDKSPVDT
Sequence of Cytochrome P450 3A4 (Homo sapiens) (P08684 whole entry, looked up): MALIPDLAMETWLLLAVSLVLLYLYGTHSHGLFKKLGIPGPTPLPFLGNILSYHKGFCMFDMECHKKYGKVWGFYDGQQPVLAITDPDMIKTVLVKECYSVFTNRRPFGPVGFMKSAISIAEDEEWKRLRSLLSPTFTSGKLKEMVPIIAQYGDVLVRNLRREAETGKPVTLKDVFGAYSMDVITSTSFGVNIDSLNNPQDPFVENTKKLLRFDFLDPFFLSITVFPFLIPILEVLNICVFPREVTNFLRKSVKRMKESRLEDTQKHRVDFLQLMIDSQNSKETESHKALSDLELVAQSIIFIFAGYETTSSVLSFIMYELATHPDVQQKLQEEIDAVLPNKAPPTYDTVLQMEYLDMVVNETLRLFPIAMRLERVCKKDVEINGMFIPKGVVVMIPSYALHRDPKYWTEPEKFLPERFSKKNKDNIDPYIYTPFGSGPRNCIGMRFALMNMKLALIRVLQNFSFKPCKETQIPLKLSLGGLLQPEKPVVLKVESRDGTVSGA
Sequence of Cytochrome P450 2C19 (Homo sapiens) (P33261 whole entry, looked up): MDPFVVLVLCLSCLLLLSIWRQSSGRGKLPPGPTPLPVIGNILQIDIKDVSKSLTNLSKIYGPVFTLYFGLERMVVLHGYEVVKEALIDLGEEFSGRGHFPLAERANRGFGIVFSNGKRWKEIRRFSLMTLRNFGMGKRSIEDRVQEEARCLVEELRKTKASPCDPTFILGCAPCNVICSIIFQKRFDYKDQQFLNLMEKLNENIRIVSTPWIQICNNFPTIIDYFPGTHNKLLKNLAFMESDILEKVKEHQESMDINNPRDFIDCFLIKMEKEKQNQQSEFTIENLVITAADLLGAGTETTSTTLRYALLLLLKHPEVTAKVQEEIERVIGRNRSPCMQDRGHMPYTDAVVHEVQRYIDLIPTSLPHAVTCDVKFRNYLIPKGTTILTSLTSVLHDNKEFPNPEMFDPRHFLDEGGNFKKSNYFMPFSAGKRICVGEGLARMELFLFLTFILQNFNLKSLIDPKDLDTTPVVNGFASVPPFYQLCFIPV

With `CCn1c(=O)[nH]c2ccccc21`, the Potency is 31.6 µM (active) in assay [1], greater than 46 µM in [2] and greater than 46 µM in assay [3]. In addition, the Potency entry in assay [4], in assay [5], in [6], in [7], in assay [8] and in assay [9] was “inactive” throughout.

On to `c1ccc(N2CCN(CCCOc3ccc4c(c3)OCO4)CC2)cc1`, for which the Potency is 12.6 µM (active) in [1]; greater than 46 µM in assay [2]; greater than 46 µM in assay [3]; 3.16 µM (active) in assay [10]; 0.126 µM (active) in assay [12]; 5.01 µM (active) in assay [13]. Moreover, the Potency entry in assay [4], in [11], in assay [7], in assay [8] and in assay [9] was “inactive” throughout.

`CC[N+](CC)(CC)CCOc1ccc(/C=C\c2ccccc2)cc1`: the Potency in assay [1] is 31.6 µM (active); in assay [2] it was greater than 46 µM; in assay [3] it was greater than 46 µM; in [12], 7.94 µM (active). The Potency result in assay [4], in [5], in assay [6], in [7], in assay [8] and in assay [9] was “inactive” in each case.

With `CSc1cc2c(cc1C(F)(F)F)N(C(=O)Nc1cccnc1)CC2`, the Potency in [1] is 0.000794 µM (active); in [2] it was greater than 46 µM; in assay [3], greater than 46 µM; in [14], 6.3 nM (active). For the same molecule, the Potency result in [4], in assay [11], in [7], in assay [8] and in [9] was “inactive” each time.

Take `CCCCCCc1c(C[C@H](N)C(=O)O)o[nH]c1=O`: the Potency was 31.6 µM (active) in assay [1], greater than 46 µM in assay [2] and greater than 46 µM in assay [3]. For the same molecule, the Potency entry in assay [4], in [5], in [6], in assay [7], in [8] and in [9] was “inactive” each time.

For `CCOC(=O)C1=C(N)Oc2ccc(Br)cc2[C@@H]1[C@@H](C#N)C(=O)OCC`, the Potency is 0.251 µM (active) in assay [1], greater than 46 µM in assay [2] and greater than 46 µM in assay [3]. Moreover, the Potency result in [4], in assay [5], in assay [7], in assay [8] and in assay [9] was “inactive” each time.

Regarding `O=C(NCCN1CCCCC1)c1ccc(I)cc1`, the Potency in [1] was 25.1 µM (active); in [2], greater than 46 µM; in assay [3] it was greater than 46 µM. Also, the Potency entry in [4], in [5], in [6], in [7], in assay [8] and in assay [9] was “inactive” each time.

In the case of `CCCCCCCC/C=C\CCCCCCCC(N)=O`, the results for the Potency in assay [1], in assay [2] and in assay [3] were 6.31 µM (active), greater than 46 µM and greater than 46 µM, respectively. In addition, the Potency entry in assay [4], in assay [5], in assay [7], in [8] and in assay [9] was “inactive” throughout.

For `OC[C@@H](O)COc1cccc2ccccc12`, the values for the Potency in [1], in [2] and in [3] were 0.631 µM (active), greater than 46 µM and greater than 46 µM, respectively. The Potency entry in assay [5], in assay [6], in assay [7], in assay [8] and in [9] was “inactive” throughout.

Consider `Nc1nc(NCCc2ccc(O)cc2)nc2nc(-c3ccco3)nn12`, for which the Potency in [1] was 31.6 µM (active); in [2], greater than 46 µM; in [3] it was greater than 46 µM. Also, the Potency entry in assay [5], in assay [11], in assay [6], in assay [7], in [8] and in [9] was “inactive” in each case.

For the molecule `O=C1c2ccccc2CC[C@H]1CNCCc1ccc(O)cc1`, the Potency is 20 µM (active) in [1], greater than 46 µM in [2], greater than 46 µM in assay [3] and 0.398 µM (active) in [12]. Besides, the Potency result in [5], in assay [11], in assay [7], in [8] and in [9] was “inactive” throughout.

With `CCCCCCN(CCCCCC)C(=O)Cc1c(-c2ccc(Cl)cc2)[nH]c2ccc(Cl)cc12`, the Potency in assay [1] was 31.6 µM (active); in [2], greater than 46 µM; in [3] it was greater than 46 µM. The Potency result in [4], in assay [5], in assay [11], in [6], in assay [7] and in assay [8] was “inactive” throughout. In addition, the Potency result in assay [9] was “inactive”.

Regarding `CCCCCCCCCCCCCCC[C@@H](O)[C@@H](N)CO`, the Potency was 25.1 µM (active) in [1]; greater than 46 µM in assay [2]; greater than 46 µM in assay [3]; 7.94 µM (active) in assay [12]; 31.6 µM (active) in assay [6]. The Potency entry in assay [5], in assay [7], in [8] and in assay [9] was “inactive” in each case.

Turning to `N[C@@H](C(=O)O)c1cc(O)ccc1Cl`, the Potency in assay [1] is 15.8 µM (active); in assay [2], greater than 46 µM; in [3] it was greater than 46 µM. Moreover, the Potency entry in assay [4], in assay [5], in assay [11], in [7], in [8] and in assay [9] was “inactive” in each case.

In the case of `CC1(C)C(=O)NC2=C1C(=O)C(=O)c1ccccc12`, the Potency in assay [1] was 3.16 µM (active); in [2], greater than 46 µM; in assay [3], greater than 46 µM; in [12], 2.51 µM (active); in assay [6] it was 0.891 µM (active). Besides, the Potency result in [5], in assay [7], in assay [8] and in assay [9] was “inactive” throughout.

Take `CC[C@]1(O)C[C@@H]2CN(CCc3c([nH]c4ccccc34)[C@](C(=O)OC)(c3cc4c(cc3OC)N(C=O)[C@H]3[C@@](O)(C(=O)OC)[C@H](C(=O)OC)[C@@]5(CC)C=CCN6CC[C@]43[C@H]65)C2)C1`: the Potency entry in assay [1], in assay [11], in [6], in [7], in [8] and in assay [9] was “inactive” each time. Also, the Potency in assay [2] and in assay [3] was greater than 46 µM throughout.

Turning to `COC(=O)c1ccccc1NC(=O)c1ccc(F)cc1`, the Potency in assay [1] was 0.2 µM (active); in assay [2], greater than 46 µM; in assay [3], greater than 46 µM; in [12] it was 5.01 µM (active). Besides, the Potency entry in assay [4], in [7], in assay [8] and in [9] was “inactive” each time.
